According to PubChem BioAssay AID504332 (National Center for Advancing Translational Sciences (NCATS), 2011):
Hit rate of the full screen: of about 350,000 compounds, about 31,000 (8.9%) were called active. Another 15% or so got no clear call; they are omitted. Calls follow the shape of the dose curve; as a rule, active = well fitted inhibition curve with a large enough effect; inconclusive = small, poorly fitted or top-dose-only effect; inactive = no such curve, though single readings can be large or run the other way. This excerpt belongs to a sample that is enriched for actives.

Each molecule was assayed against Histone-lysine N-methyltransferase EHMT2 (Homo sapiens) (UniProt Q96KQ7) (assay: qHTS Assay for Inhibitors of Histone Lysine Methyltransferase G9a). Conditions: G9a H3K9 monomethylation, AlphaScreen, 2 h; series mostly up to 59 µM.
Chain of Histone-lysine N-methyltransferase EHMT2 (Homo sapiens) (Q96KQ7 913-1193 limits assumed): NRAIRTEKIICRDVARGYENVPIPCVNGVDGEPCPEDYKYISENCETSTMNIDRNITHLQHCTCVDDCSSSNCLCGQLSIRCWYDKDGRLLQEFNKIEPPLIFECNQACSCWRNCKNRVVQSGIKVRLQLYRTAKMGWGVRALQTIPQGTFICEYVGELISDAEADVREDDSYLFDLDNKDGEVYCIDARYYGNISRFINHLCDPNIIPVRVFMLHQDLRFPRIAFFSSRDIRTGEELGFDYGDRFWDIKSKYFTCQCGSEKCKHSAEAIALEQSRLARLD
Procedure, shortened: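 AlphaScreen read-out: biotin-H3K9 peptide (500 nM) methylation by 20 nM enzyme with 20 uM SAM, 2 h at room temperature after 15 min compound preincubation; anti-monomethyl H3K9 antibody plus donor/acceptor beads, 10 min dark.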
% is scaled to controls: 0 for no effect and ±100 for the full control effect; potency is read from the fitted curve at half-maximal effect.
Also: nearly all actives have a fitted effect of over 75% in size.

Potency, inactive:
O=C(c1cccc(Cl)c1)N1CCN(CCc2ccncc2)CC1
CCc1cnc2c(c1SCC(=O)N1CCC(C)CC1)c(=O)n(C)c(=O)n2C
Oc1ccccc1-c1cc(-c2ccc(Cl)cc2)n[nH]1
COc1ccc(NC(=O)c2cc([N+](=O)[O-])ccc2NC(=O)CNC2CCCCC2C)c(OC)c1 (stereo not given)
Cc1ccc(CN(Cc2cccnc2)C(=S)Nc2cc(Cl)ccc2C)cc1
COc1ccc(CCNC(=O)c2cc3cccc4c3n2CC(C)S4)c(OC)c1OC (stereo not given)
Cc1c2cnn(-c3ccccc3)c(=O)c2c(C)n1C(C)C(=O)Nc1ccc(Br)cc1F (stereo not given)
COc1cccc(N=C2SC(C(=O)Nc3cccc(Cl)c3)CC(=O)N2C)c1 (stereo not given)
O=C(c1ccncc1)N1CCN(S(=O)(=O)c2cccc([N+](=O)[O-])c2)CC1
CC(=O)Nc1c(C)nn(-c2ccccc2)c1N1CCC(C(=O)Nc2cc(Cl)ccc2C)CC1
COc1ccccc1NC(=O)c1cc(N2C(=O)C3C4CCC(C4)C3C2=O)ccc1Cl (stereo not given)
COc1ccc(/C=C/C(=O)N2CCCC2)cc1OC
COc1ccc(-c2cn3c(C)c(C(=O)Nc4cc(C)cc(C)c4)sc3n2)cc1
COc1ccc(C(=O)Oc2cc(/C=N/NS(=O)(=O)c3ccc(C)cc3)ccc2OC)cc1
COc1ccccc1OCCNC(=O)c1cc([N+](=O)[O-])cc([N+](=O)[O-])c1
COc1ccccc1-n1ccnc(SCC(=O)NC2CCCCC2)c1=O
c1ccc(-n2nc3ccccc3n2)cc1
CC(OC(=O)c1ccccc1N1C(=O)C2C3CCC(C3)C2C1=O)C(=O)c1ccccc1 (stereo not given)
CC(=O)Nc1ccc(S(=O)(=O)N2CCCC2C(=O)O)cc1 (stereo not given)
Cc1ccc(N/C=C/C(=O)c2ccccc2)cc1C
CN(C)CCCNC(=S)NCc1ccc(Cl)cc1
CCN(C(=O)COC(=O)CCOc1cccc(C)c1)c1c(N)n(Cc2ccccc2)c(=O)[nH]c1=O
COc1cc(NC(=O)CCn2nc(C)cc2C)cc(OC)c1OC
COc1cccc(-n2nc(C(=O)N3CCN(Cc4ccccc4)CC3)c3ccccc3c2=O)c1
Cc1ccc(NC(=O)CN(C)C(=O)c2cccc(S(=O)(=O)N3CCCC3)c2)cc1
COc1ccc(CNC(=O)C(C)n2nc(C)c3c(C)n(-c4ccccc4)nc3c2=O)c(OC)c1 (stereo not given)
CCOc1cc(/C=C(\C#N)C(=O)Nc2ccccc2C)ccc1OCc1cc(=O)n2nc(CC)sc2n1
O=C(Nc1ccccc1Cl)N1CCC(CN2CCCC2)CC1
CCCC(=O)N1CCN(c2nnc(-c3ccc(C)cc3)c3ccccc23)CC1
COc1ccc(C(=O)CC(=O)c2ccc(C)cc2)c(O)c1
Cc1cc(-c2ccc(C)c(S(=O)(=O)N3c4ccccc4CC3C)c2)on1 (stereo not given)
CCCC(=O)NC(=S)Nc1ccc(CN2CCOCC2)cc1
O=C(NC1CCCC1)C(c1ccco1)N(C(=O)c1ccco1)c1ccc(F)cc1 (stereo not given)
COc1cccc(CNC(=O)Cn2c(=O)c3cccn3c3ccc(F)cc32)c1OC
CC(C)Oc1ccc(NC(=O)c2cc3ccccc3o2)cc1
CN(CC(=O)Nc1ccc(Cl)c(C(F)(F)F)c1)C(=O)CCC(=O)c1ccccc1
CCNC(=S)N1CCN(C(=O)c2ccco2)CC1
Cc1cc(C)n2nc(C(=O)N3CCN(Cc4ccc5c(c4)OCO5)CC3)nc2n1
COc1cc(OC)c(N2CC(C(=O)Nc3cc(Cl)ccc3N3CCOCC3)CC2=O)cc1Cl (stereo not given)
C/C(Cc1ccccc1)=N\NC(=O)CNC(=O)c1cccc(Br)c1
O=C(CCn1c(=O)c2ccccc2n(Cc2ccc(Cl)cc2)c1=O)NCc1ccc2c(c1)OCO2
COc1ccc(OCC(=O)N2CCN(C(=O)c3cccs3)CC2)cc1
CCCCn1c(=N)c(S(=O)(=O)c2ccccc2)cc2c(=O)n3cccc(C)c3nc21
Cc1cccc(OP(=O)(Nc2c(C)n(C)n(-c3ccccc3)c2=O)Oc2cccc(C)c2)c1
CCOc1ccc(CCNC(=O)COC(=O)C2CCN(c3ccc(C(F)(F)F)cn3)CC2)cc1OCC
Cc1c(Cl)cccc1NC(=O)Cn1cc(C(=O)c2cccs2)c2ccccc21
CCOC(=O)C(C)n1cnc2sc(C)c(C)c2c1=O (stereo not given)
CN1/C(=C\C(=O)c2cccnc2Cl)C(C)(C)c2ccccc21
Cc1ccc(F)cc1S(=O)(=O)N1CCC(c2nc3ccccc3s2)CC1
CCn1cc(C(=O)N2CCN(c3cc(C)ccc3C)CC2)c(=O)c2cc(S(=O)(=O)N(C)C3CCCCC3)ccc21
Cc1ccc(NC(=S)N(Cc2ccco2)C(C)c2cccs2)cc1 (stereo not given)
CC(=O)NC(=S)Nc1ccc(NC(=S)NC(=O)c2ccc([N+](=O)[O-])cc2)cc1
CC(=O)c1ccc(Oc2cc(C)nc(-n3nc(C)cc3C)n2)cc1
CCc1ccc(C(CNc2nc(C(F)(F)F)nc3ccccc23)N(C)C)cc1 (stereo not given)
Cc1ccc(O)c(NC(=O)c2cc(-c3ccco3)on2)c1
COc1cccc2c1cc1c(=O)n(CC(=O)N3CCN(c4cccc(Cl)c4)CC3)nc(C)n12
Cc1cccc(NC(=S)NCCN(C2CCCCC2)C2CCCC2)c1
COc1cccc(CN2CCc3nc(SCC(=O)Nc4ccccc4)[nH]c(=O)c3C2)c1
CC(NC(=O)c1ccccc1SCC(=O)N1CCCC1)c1ccccc1 (stereo not given)
CCOc1ccccc1CNS(=O)(=O)c1cc(-c2cc(C)no2)ccc1C
CC1CCN(S(=O)(=O)c2ccc3c(c2)N(CC(=O)NCCc2ccccc2)C(=O)CO3)CC1
COc1ccc(N(Cc2ccccc2)S(=O)(=O)c2cccc(C(=O)O)c2)cc1
CN1C(=O)CC(c2ccccc2)C1=O (stereo not given)
O=C(Oc1ccc(F)cc1)N1CCOCC1
CN1CCN(S(=O)(=O)c2ccc(Nc3ccc(F)cc3)nc2)CC1
Cc1noc2ncnc(NCc3ccccc3Cl)c12

Potency, active:
O=C(CSc1ccc(-c2ccc(-n3cccn3)cc2)nn1)Nc1ccc([N+](=O)[O-])cc1 15.8 µM
Cc1c(NC(=S)NCc2ccc(F)cc2)cccc1[N+](=O)[O-] 39.8 µM
COc1cc(C(=S)NC2CCCCC2)ccc1O 35.5 µM
COc1ccc(C2NC(=S)NC3=C2CCc2ccccc23)cc1OC (stereo not given) 0.631 µM
COc1ccccc1Nc1c2c(nc3ccc(NC(=O)/C=C/c4cc(OC)c(OC)c(OC)c4)cc13)CCCC2 14.1 µM
O=c1oc2ccccc2cc1-c1cn(-c2ccccc2)c(=S)[nH]1 1.41 µM
Cn1c(CNc2nc(-c3ccccc3)cs2)nnc1SCC(=O)c1ccccc1 39.8 µM
O=C(NCCCO)C(=O)Nc1c2c(nn1-c1ccccc1)CSC2 10 µM
Nc1cc(C(F)(F)F)ccc1N1CCOCC1 50.1 µM
O=c1[nH]oc(O)c1-c1ncc(C(F)(F)F)cc1Cl 44.7 µM
CCCCCn1c(SCCC(C)C)nc2c1c(=O)[nH]c(=O)n2C 10 µM
N/C(=N\OC(=O)N1c2ccccc2Sc2ccccc21)c1ccc(Br)cc1 50.1 µM
O=S(=O)(Nc1ccc2nc(N3CCOCC3)sc2c1)c1ccccc1 50.1 µM
Cn1c(SCC(=O)N2CCOCC2)nnc1-c1ccc(NC(=O)c2ccccc2F)cc1 50.1 µM
CCC1(C)Cc2c(sc3nc(SC)[nH]c(=O)c23)CO1 (stereo not given) 44.7 µM
CC(=O)c1sc(NC(=O)C2=NN(c3ccccc3)C(=O)CC2)nc1C 25.1 µM
CC1=C(C(N)=O)C(c2ccc3c(c2)OCO3)n2nc(-c3cccc(C)c3)nc2N1 (stereo not given) 0.355 µM
CC1(C)Oc2ccc3ccc(=O)oc3c2/C(=C/NCCO)C1=O 35.5 µM
Cc1ccc(C(=O)Nc2sc(Cc3ccc4c(c3)OCO4)c(C)c2C(N)=O)cc1 50.1 µM
C=CCn1c(SCc2ccccc2)nc2c1c(=O)[nH]c(=O)n2C 31.6 µM
C[C@]1(C(=O)NCCc2c[nH]c3ccccc23)C=C[C@@H](Cc2ccccc2)N1C(=O)c1ccccc1 50.1 µM
Cc1ccc(-n2cc(CN(C)Cc3nccn3C)c(-c3cccc(C)c3)n2)cc1 39.8 µM

activity, negative = inhibition, inactive:
O=C(COc1coc(CN2CCN(c3ccccc3)CC2)cc1=O)N1CCc2ccccc21 -26.4% [at 102 µM]
Cc1cc(OC(C)C(=O)NC2CC(C)(C)NC(C)(C)C2)c2c(C)cc(=O)oc2c1 (stereo not given) 15.6% [at 102 µM]
CC(=O)c1ccc(S(=O)(=O)NC2CC(=O)N(c3ccc4c(c3)OCCO4)C2)cc1 (stereo not given) 1.6% [at 102 µM]
COc1ccc([C@H]2CC(=O)C=C(c3ccc(CO)cc3)C2)cc1 11.2% [at 0.501 µM]
Cc1cc(C)cc(-c2nnc(SCC(=O)NC3CC3)o2)c1 18.2% [at 2.33 µM]
COCc1cc(C(C)=O)ccc1OC -11.9% [at 12.7 µM]
O=c1c2cc(Br)ccc2nc(-c2cccc(Cl)c2)n1O -6.02% [at 102 µM]
CCOc1ccc(CCNC(=O)COC(=O)CCS(=O)(=O)c2ccc(C)cc2)cc1OCC -3.67% [at 0.501 µM]
O=C(Nc1ccon1)c1nc[nH]c1C(=O)NCc1ccccc1 4.11% [at 0.501 µM]
Cc1cccc(C(=O)N2CCCN(C(=O)c3cccc(C)c3)CC2)c1 -5.03% [at 12.7 µM]
O=C(c1cccc([N+](=O)[O-])c1)N1CCN(Cc2ccccc2)CC1 16.3% [at 102 µM]
CCOc1ccc(/C=N/NC(=O)CSc2ccccn2)cc1O 6.98% [at 102 µM]
